Results reported in the OligoGym collection.
Note: reference of the scale not given here.

The sequences below were run against ODF3L1 (assay: pooled miR-30 sensor sort-seq; sequence = guide strand). Conditions: shRNA.
With TTGAACATGGAGATGTCATGAT the sensor-assay potency score (higher = more potent) was 0.585.
TTGTGCACAGTGACCTGCTGGA gave a sensor-assay potency score (higher = more potent) of 0.448.
TAAGCTGGTGCCTTGAACATGG gave a sensor-assay potency score (higher = more potent) of 0.328.
TGATCTATGTAGCCCGTGCAGG was tested, and the sensor-assay potency score (higher = more potent) was -1.19.
TTGAGGTCCATCACTCTGTATG showed a sensor-assay potency score (higher = more potent) of -1.32.
TCATGATCTATGTAGCCCGTGC was tested, and the sensor-assay potency score (higher = more potent) was -0.361.
For TCTGCTACTAGAAATCTTGGTC, the sensor-assay potency score (higher = more potent) was 0.655.
With ATCTTCTCAAAGTAGTACTGGC the sensor-assay potency score (higher = more potent) was -0.892.
Sequence TCCTTGTAGAACCAGTTCTTGT has a sensor-assay potency score (higher = more potent) of -1.85.
For TGTCATGATCTATGTAGCCCGT, the sensor-assay potency score (higher = more potent) was -0.612.

What follows are sequences tested against ODF4 in the same assay as above. Conditions: shRNA.
TTGGTCTCTTTCTCCTTCTGAC gave a sensor-assay potency score (higher = more potent) of -0.95.
In the case of TTCCAGGTCTCTGATGTTGGTC, the sensor-assay potency score (higher = more potent) is reported as -1.05.
In the case of TAGCAAAGGATCGCGCAGGTGA, the sensor-assay potency score (higher = more potent) is reported as -0.209.
TCTTCTACTGAGCCGAAACTGC was tested, and the sensor-assay potency score (higher = more potent) was -1.39.
Work on TTCTACTGAGCCGAAACTGCTG yielded a sensor-assay potency score (higher = more potent) of -0.397.
TCTACTGAGCCGAAACTGCTGC gave a sensor-assay potency score (higher = more potent) of 0.472.
Sequence TCTCTTTCTCCTTCTGACCTGG has a sensor-assay potency score (higher = more potent) of -0.166.
TTGAAGTAGCAAAGGATCGCGC was tested, and the sensor-assay potency score (higher = more potent) was 0.0925.
For TCTGTGATCGTCTGTGCCCTTG, the sensor-assay potency score (higher = more potent) was -0.736.
TATAGGATAAGCACCAGCCAAC showed a sensor-assay potency score (higher = more potent) of -1.15.

The sequences below were run against OGDHL in the same assay as above. Conditions: shRNA.
Sequence TAAGCCTCCTCACAGATCCGGT has a sensor-assay potency score (higher = more potent) of -0.839.
TTCAGCACAGGCACCTGTCTGT gave a sensor-assay potency score (higher = more potent) of 0.114.
TTCATAGGCACACACGTCCTGC gave a sensor-assay potency score (higher = more potent) of -1.24.
With TTGACCACGATCCAGTTGCAGT the sensor-assay potency score (higher = more potent) was -1.4.
Sequence TTGCTCATCTGCAGGAACCTTT has a sensor-assay potency score (higher = more potent) of -0.719.
TACATCTCCTCCATGTAACTGG gave a sensor-assay potency score (higher = more potent) of -0.405.
For TTGAATCTACAGATAAGCGAGG, the sensor-assay potency score (higher = more potent) was -0.941.
In the case of TGGAGAACTGCATCACACCAGG, the sensor-assay potency score (higher = more potent) is reported as -1.03.
Work on TTCTACTTTGGTACACATGAGC yielded a sensor-assay potency score (higher = more potent) of -0.678.
Work on TACTTTGGTACACATGAGCTGT yielded a sensor-assay potency score (higher = more potent) of -0.325.
Work on TTCTTGGTCATGTCCGCACGGC yielded a sensor-assay potency score (higher = more potent) of -0.866.
Work on TTTGAATCTACAGATAAGCGAG yielded a sensor-assay potency score (higher = more potent) of -0.201.

Each sequence was assayed against OLFML2A in the same assay as above. Conditions: shRNA.
TTGTACATGTTACTCCAGCGGC was tested, and the sensor-assay potency score (higher = more potent) was -0.677.
TTATACTTGACTTTGTTCTAAA gave a sensor-assay potency score (higher = more potent) of -0.893.
TAGTTGGTGACATAGATCCTGT was tested, and the sensor-assay potency score (higher = more potent) was -0.519.
Work on TTGAGTTTCTCCATCTTCCACT yielded a sensor-assay potency score (higher = more potent) of -0.593.
With TTTCCATAGTAGTAGTTGGTGA the sensor-assay potency score (higher = more potent) was -0.818.
For TAGCTTGTACATGTTACTCCAG, the sensor-assay potency score (higher = more potent) was -0.555.
TTGTAGTAGGTGAAGCCCCGGA gave a sensor-assay potency score (higher = more potent) of -0.647.
For TACTTGATGATGTTCTTGGTGA, the sensor-assay potency score (higher = more potent) was 0.197.
